Reference: PubChem BioAssay (EPA / NIEHS)
Results filed as inconclusive are left out. Calls of active or inactive are those of the source. The calls were made as follows: active = hit-call score of the fitted dose curve at least 0.9, where 1 is the maximum; inconclusive = response in the unintended direction; inactive = score below 0.9.

biological target: rat Peripheral-type Benzodiazepine Receptor (PBR), Tspo (gene 24230) (UniProt P16257); assay: NVS_MP_rPBR: NovaScreen (NVS) Membrane Protein Assay for rat Peripheral-type Benzodiazepine Receptor (PBR) (AID 2283335)
Sequence (P16257 whole entry, looked up): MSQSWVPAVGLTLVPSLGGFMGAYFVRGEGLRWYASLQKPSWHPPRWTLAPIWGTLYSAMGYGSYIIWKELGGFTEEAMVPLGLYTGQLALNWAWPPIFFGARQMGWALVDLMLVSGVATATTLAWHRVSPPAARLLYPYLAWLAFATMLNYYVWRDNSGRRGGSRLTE
Procedure, shortened: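 Radioligand displacement, rat kidney membrane prep, 1 h exposure, filter-based scintillation read; DMSO baseline, loss-of-signal scored. Primary screen at 25 uM in duplicate, actives followed up in concentration series.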

| Compound | AC50 | outcome |
| --- | --- | --- |
| CCCCCCCCCCCCc1cccc(S(=O)(=O)O)c1 | 12.4 µM (active) |  |
| O=[N+]([O-])c1ccc(Nc2ccccc2)cc1 |  | inactive |
| O=C1c2ccccc2C(=O)C1C(=O)C(c1ccccc1)c1ccc(Cl)cc1 (configuration not stated) |  | inactive |

tested on: not listed separately; assay: NVS_IC_rCaBTZCHL: NovaScreen (NVS) Ion Channel Assay for Calcium Channel, Type L, Benzothiazepine Site (CaBTZCHL) (AID 2283337)
Procedure, shortened: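 Competitive displacement of a site-specific radioligand from rat cortex membranes, measured as signal loss against DMSO baseline by filter radiodetection after 1.5 h. Single-point 25 uM primary screen.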

| Compound | outcome |
| --- | --- |
| Brc1ccc(Br)cc1 | inactive |
| Nc1nc(N)nc(Cl)n1 | inactive |
| O=S(=O)(C(Cl)(Cl)Cl)C(Cl)(Cl)Cl | inactive |

biological target: bovine Estrogen Receptor (ER), ESR1 (gene 407238) (UniProt P49884); assay: NVS_NR_bER: NovaScreen (NVS) Nuclear Receptor Binding Assay for bovine Estrogen Receptor (ER) (AID 2283345);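 also: actives lower the bound radioligand count which means they displace the ER ligand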
Sequence (P49884 whole entry, looked up): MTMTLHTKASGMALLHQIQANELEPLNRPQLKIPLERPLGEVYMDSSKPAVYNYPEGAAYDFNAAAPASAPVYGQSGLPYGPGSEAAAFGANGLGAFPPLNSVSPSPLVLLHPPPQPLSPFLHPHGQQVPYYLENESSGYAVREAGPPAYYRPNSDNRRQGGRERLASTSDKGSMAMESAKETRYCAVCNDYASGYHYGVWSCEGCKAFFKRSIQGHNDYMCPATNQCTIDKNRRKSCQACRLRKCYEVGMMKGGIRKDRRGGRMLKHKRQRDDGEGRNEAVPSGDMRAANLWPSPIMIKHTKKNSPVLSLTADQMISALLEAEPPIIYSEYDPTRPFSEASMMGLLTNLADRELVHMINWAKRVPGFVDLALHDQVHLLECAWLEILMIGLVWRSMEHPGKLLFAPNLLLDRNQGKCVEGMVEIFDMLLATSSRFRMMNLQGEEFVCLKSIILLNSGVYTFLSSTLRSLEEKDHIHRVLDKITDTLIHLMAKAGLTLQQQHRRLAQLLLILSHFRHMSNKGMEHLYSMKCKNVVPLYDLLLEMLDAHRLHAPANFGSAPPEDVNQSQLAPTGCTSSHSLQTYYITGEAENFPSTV
Procedure, shortened: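 Bovine uterine membranes; tritiated or iodinated radioligand; competitive displacement; 18 h; scintillation read; DMSO negative control; 25 uM duplicates, then concentration series for actives.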

| Compound | outcome |
| --- | --- |
| [F][Sn]([c]1ccccc1)([c]1ccccc1)[c]1ccccc1 | inactive |
| C=CC(=O)[O][Sn]([CH2]CCC)([CH2]CCC)[CH2]CCC | inactive |
| CC(C)[C@@H](Nc1ccc(C(F)(F)F)cc1Cl)C(=O)OC(C#N)c1cccc(Oc2ccccc2)c1 (some centres not stated) | inactive |
| O=C1c2ccccc2C(=O)C1C(=O)C(c1ccccc1)c1ccc(Cl)cc1 (configuration not stated) | inactive |
| OCC(c1ccc(Cl)cc1)c1ccc(Cl)cc1 | inactive |
| Cc1cc(SCc2sc(-c3ccc(C(F)(F)F)c(F)c3)nc2C)ccc1OCC(=O)O | inactive |
| Oc1c(Br)cc(Br)cc1Br | inactive |
| O=c1[nH]c2ccccc2n1C1CCN(CCCC(c2ccc(F)cc2)c2ccc(F)cc2)CC1 | inactive |
| CC(C)(C1CCC(O)CC1)C1CCC(O)CC1 (configuration not stated) | inactive |
| O=c1oc2ccccc2c(O)c1C(CC(O)c1ccc(-c2ccc(Br)cc2)cc1)c1ccccc1 (configuration not stated) | inactive |
| O=S(=O)(c1ccc(Cl)cc1)c1cc(Cl)c(Cl)cc1Cl | inactive |

biological target: chimpanzee Androgen Receptor (AR), AR (gene 747460) (UniProt O97775); assay: NVS_NR_cAR: NovaScreen (NVS) Nuclear Receptor Binding Assay for chimpanzee Androgen Receptor (AR) (AID 2283346);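 also: radioligand displacement from AR measured by scintillation counting in a cell-free assay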
Sequence (O97775 whole entry, looked up): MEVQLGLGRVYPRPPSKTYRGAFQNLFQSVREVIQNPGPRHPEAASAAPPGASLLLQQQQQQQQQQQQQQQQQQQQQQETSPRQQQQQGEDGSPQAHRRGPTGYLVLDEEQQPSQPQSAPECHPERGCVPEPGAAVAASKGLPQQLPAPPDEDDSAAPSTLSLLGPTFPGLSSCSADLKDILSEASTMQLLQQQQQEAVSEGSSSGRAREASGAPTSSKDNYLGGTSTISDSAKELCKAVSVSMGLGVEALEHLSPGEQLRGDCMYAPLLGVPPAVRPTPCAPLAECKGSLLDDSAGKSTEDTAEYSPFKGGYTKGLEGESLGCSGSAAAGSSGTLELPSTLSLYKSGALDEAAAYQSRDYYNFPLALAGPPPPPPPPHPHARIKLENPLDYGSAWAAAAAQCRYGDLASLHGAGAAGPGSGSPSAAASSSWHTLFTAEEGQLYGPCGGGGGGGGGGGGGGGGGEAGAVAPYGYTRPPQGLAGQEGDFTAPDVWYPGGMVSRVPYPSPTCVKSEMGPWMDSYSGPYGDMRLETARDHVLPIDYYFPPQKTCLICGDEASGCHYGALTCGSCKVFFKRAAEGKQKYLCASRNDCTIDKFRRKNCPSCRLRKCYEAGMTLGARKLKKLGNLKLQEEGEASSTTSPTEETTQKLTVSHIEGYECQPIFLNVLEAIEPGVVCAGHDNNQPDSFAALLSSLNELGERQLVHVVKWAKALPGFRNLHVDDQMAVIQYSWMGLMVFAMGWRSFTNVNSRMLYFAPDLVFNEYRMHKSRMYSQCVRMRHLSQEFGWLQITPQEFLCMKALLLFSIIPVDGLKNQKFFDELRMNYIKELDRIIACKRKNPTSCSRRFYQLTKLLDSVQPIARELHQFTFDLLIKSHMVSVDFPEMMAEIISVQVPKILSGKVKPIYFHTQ
Procedure, shortened: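 Cell-free radioligand displacement using receptor protein extracted from Sf9/Sf21 cells; bound radioligand measured by scintillation counting 72 hours after chemical dosing. Loss of signal versus DMSO baseline indicates binding; primary screen single-concentration in duplicate at 25 uM, actives followed in concentration series.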

| Compound | outcome | AC50 |
| --- | --- | --- |
| CC(C)=CC1C(C(=O)OCc2cccc(Oc3ccccc3)c2)C1(C)C (configuration not stated) | inactive |  |
| Oc1cc(Cl)c(Cl)cc1Cl | inactive |  |
| Cc1ccc2nc3sc(=O)sc3nc2c1 |  | 0.363 µM (active) |
| O=C1c2ccccc2C(=O)C1C(=O)C(c1ccccc1)c1ccc(Cl)cc1 (configuration not stated) |  | 26.4 µM (active) |
| OC(Cc1ccccc1Cl)(Cn1cncn1)C1(Cl)CC1 (configuration not stated) | inactive |  |
| N#CS | inactive |  |
| Nc1ccc(N)cc1 |  | 25 µM (active) |
| O=c1oc2ccccc2c(O)c1C(CC(O)c1ccc(-c2ccc(Br)cc2)cc1)c1ccccc1 (configuration not stated) | inactive |  |
| C#CCOC(=O)/C=C(C)/C=C/CC(C)CCCC(C)C (configuration not stated) | inactive |  |

biological target: Estrogen receptor (Homo sapiens) (UniProt P03372); assay: NVS_NR_hER: NovaScreen (NVS) Nuclear Receptor Binding Assay for human Estrogen Receptor (ER) (AID 2283348)
Sequence (P03372 whole entry, looked up): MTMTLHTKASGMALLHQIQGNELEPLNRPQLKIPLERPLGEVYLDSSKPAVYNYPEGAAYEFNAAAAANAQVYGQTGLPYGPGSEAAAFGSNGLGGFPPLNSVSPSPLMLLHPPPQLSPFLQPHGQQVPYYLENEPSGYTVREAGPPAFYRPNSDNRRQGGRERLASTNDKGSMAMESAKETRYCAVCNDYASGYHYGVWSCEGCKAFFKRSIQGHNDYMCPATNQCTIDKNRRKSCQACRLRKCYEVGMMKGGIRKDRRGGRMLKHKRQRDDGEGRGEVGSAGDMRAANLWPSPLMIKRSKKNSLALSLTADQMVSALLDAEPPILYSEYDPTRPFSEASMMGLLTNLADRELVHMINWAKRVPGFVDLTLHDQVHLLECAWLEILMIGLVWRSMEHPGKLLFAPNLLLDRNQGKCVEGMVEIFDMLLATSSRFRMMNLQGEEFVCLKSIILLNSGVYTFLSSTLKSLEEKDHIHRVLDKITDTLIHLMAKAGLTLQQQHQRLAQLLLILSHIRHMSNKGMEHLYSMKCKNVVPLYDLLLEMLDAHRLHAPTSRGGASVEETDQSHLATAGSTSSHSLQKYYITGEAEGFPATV
Procedure, shortened: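 Cell-free radioligand binding with protein extracted from MCF7 cells; scintillation counting 18 hours after dosing. Loss of signal versus DMSO baseline read as displacement; primary single-concentration screen at 25 uM in duplicate, actives retested in concentration series.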

| Compound | outcome | AC50 |
| --- | --- | --- |
| O=S(=O)(Oc1ccc(Cl)cc1)c1ccc(Cl)cc1 | inactive |  |
| O=C(NC(=O)c1c(F)cccc1F)Nc1cc(Cl)c(Oc2ncc(C(F)(F)F)cc2Cl)c(Cl)c1 | inactive |  |
| O=C(Nc1ccc(Br)cc1)c1cc(Br)cc(Br)c1O | inactive |  |
| C=CC(=O)[O][Sn]([CH2]CCC)([CH2]CCC)[CH2]CCC | inactive |  |
| O=S1OC[C@@H]2[C@H](CO1)[C@]1(Cl)C(Cl)=C(Cl)[C@@]2(Cl)C1(Cl)Cl (some centres not stated) | inactive |  |
| CC(C)[C@@H](Nc1ccc(C(F)(F)F)cc1Cl)C(=O)OC(C#N)c1cccc(Oc2ccccc2)c1 (some centres not stated) | inactive |  |
| O=[N+]([O-])c1ccc(Nc2ccccc2)cc1 | inactive |  |
| C=CC(=O)OCC(COC(=O)C=C)(COC(=O)C=C)COC(=O)C=C | inactive |  |
| O=[N+]([O-])c1c2ccccc2cc2ccccc12 | inactive |  |
| Nc1ccc(Br)cc1 | inactive |  |
| O=C(Cl)OCCOCCOC(=O)Cl | inactive |  |
| OC(c1ccc(Cl)cc1)(c1ccc(Cl)cc1)c1cccnc1 | inactive |  |
| CCCCCCCCCCCCCCC(Br)C(=O)O (configuration not stated) | inactive |  |
| CC(C)(C)c1cc([N+](=O)[O-])cc(C(C)(C)C)c1O | inactive |  |
| O=C1c2ccccc2C(=O)C1C(=O)C(c1ccccc1)c1ccc(Cl)cc1 (configuration not stated) |  | 17.6 µM (active) |
| Cc1cc(SCc2sc(-c3ccc(C(F)(F)F)c(F)c3)nc2C)ccc1OCC(=O)O | inactive |  |
| CCCCC(CC)C(=O)Cl (configuration not stated) | inactive |  |
| c1csc(-c2ccc(-c3cccs3)s2)c1 | inactive |  |
| O=c1[nH]c2ccccc2n1C1CCN(CCCC(c2ccc(F)cc2)c2ccc(F)cc2)CC1 | inactive |  |
| CCCCCCCCCCCCBr | inactive |  |
| Oc1ccc(Cc2ccc(O)cc2)cc1 | inactive |  |
